Measured values from PubChem BioAssay (Tox21).
Inconclusive results are not listed. A call without a number means that no potency is given here. A number with no mark means an inactive call. The source made the active and inactive calls. Calls come from the whole dose curve; as a rule, active = well fitted cell-killing curve with a large enough effect in the repeat runs; inconclusive = weak or mixed curves; inactive = no such curve, though single readings can be large or run the other way.

assay: qHTS assay to identify small molecule antagonists of the peroxisome proliferator-activated receptor delta (PPARd) signaling pathway - cell viability counter screen (AID 743213); conditions: PPARd-bla HEK293H viability, CellTiter-Glo luminescence, 17 h; series mostly up to 62 µM; note: nearly all actives have a fitted effect of over 50% in size
How it was run: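 HEK293H PPARd UAS-bla cells, 5 h pre-incubation, compound + L165041 300 nM final, 17 h 37 C; B/G FRET substrate 2 h RT; then CellTiter-Glo 30 min RT, luminescence.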

Row | Compound | Potency | viability change, negative = cytotoxic
1 | C[C@H](O)C(=O)Nc1c(I)c(C(=O)NC(CO)CO)c(I)c(C(=O)NC(CO)CO)c1I | inactive | 
2 | CCC(C)OC(=O)N1CCCCC1CCO (configuration not stated) | inactive | 
3 | CC1=CCC2C(C1)C2(C)C (configuration not stated) | inactive | 
4 | O=C(O)/C=C/c1ccc(/C=C/C(=O)O)cc1 | inactive | 
5 | CC(C)c1cccc(O)c1 | inactive | 
6 | C=CC(=O)OCCCCCC | inactive | 
7 | CCC(=O)/C=C/c1ccc(OC)cc1 | inactive | 
8 | Nc1cc(N)cc(C(=O)O)c1 | inactive | 
9 | Cc1c(F)cc2c(=O)c(C(=O)O)cn3c2c1CCC3C (configuration not stated) | inactive | 
10 | CC12CCC(CC1=O)C2(C)C (configuration not stated) | inactive | 
11 | CC1=CC(=O)CCC1 | inactive | 
12 | OC/C=C/c1ccccc1 | inactive | 
13 | CC(C)(O)C(=O)c1ccc(OCCO)cc1 | inactive | 
14 | CCn1c(=O)c2c(nc(/C=C/c3ccc(OC)c(OC)c3)n2C)n(CC)c1=O | inactive | 
15 | CCOC(=O)Nc1ccc2c(c1)N(C(=O)CCN1CCOCC1)c1ccccc1S2 | inactive | 
16 | CN(C)CCOC(c1ccc(Cl)cc1)c1ccccn1 (configuration not stated) | inactive | 
17 | Oc1cc(O)c2c(c1)O[C@H](c1ccc(O)c(O)c1)[C@H](O)C2 | inactive | 
18 | CCCCCCOC(=O)CC(CC(=O)OCCCCCC)(OC(=O)CCC)C(=O)OCCCCCC | inactive | 
19 | CC(C)[C@H](N)C(=O)OCCOCn1cnc2c(=O)[nH]c(N)nc21 | inactive | 

Row | Compound | Potency | viability change, negative = cytotoxic
20 | CC(C)[N+](C)(C)CC(O)COc1cccc2ccccc12 (configuration not stated) | inactive | 
21 | CC(C)(O)Cc1ccccc1 | inactive | 
22 | CC(=O)N[C@@H](CCC(N)=O)C(=O)O | inactive | 
23 | CCCCCOC(=O)Nc1nc(=O)n([C@@H]2O[C@H](C)[C@@H](O)[C@H]2O)cc1F | inactive | 
24 | C=C(C)C(=O)NCCCN(C)C | inactive | 
25 | NC1CCN(c2cccc(Cl)n2)CC1 | inactive | 
26 | NC(=O)CCCCC1CCSS1 (configuration not stated) | inactive | 
27 | C#CC(O)CCCCC (configuration not stated) | inactive | 
28 | [O-][N+](=Nc1ccccc1)c1ccccc1 | inactive | 
29 | Cc1cc(C)cc(OCC2CNC(=O)O2)c1 (configuration not stated) | inactive | 
30 | CC(C)N1C(=O)c2ccccc2C1=O | inactive | 
31 | COC(=O)c1ccc(C(=O)OC)c(C(=O)OC)c1 | inactive | 
32 | CC(C=O)Cc1ccc(C(C)C)cc1 (configuration not stated) | inactive | 
33 | NCC[C@H](O)C(=O)N[C@@H]1C[C@H](N)[C@@H](O[C@H]2O[C@H](CN)[C@@H](O)[C@H](O)[C@H]2O)[C@H](O)[C@H]1O[C@H]1O[C@H](CO)[C@@H](O)[C@H](N)[C@H]1O |  | -2.06% [at 0.575 µM]
34 | N#CCN(CC#N)CCN(CC#N)CC#N | inactive | 
35 | CCC(C(=O)NC(N)=O)c1ccccc1 (configuration not stated) | inactive | 
36 | CC/C=C\C#N | inactive | 
37 | Nc1nc2c(ncn2CCC(CO)CO)c(=O)[nH]1 | inactive | 
